# This is a sample that favours compounds with a hit; in the whole collection about 11% have one here.
# Luciferase inh: Photinus pyralis luciferase inhibition | P08659 | purified P. pyralis luciferase, luminescence, biochemical | Potency, µM (titrated, usually from 115 µM), actives largely listed as inhibitors | hit rate 2.5% among 76,000 | AID 1347043; note: nearly all actives have a fitted effect of over 65% in size
# Target sequence (P08659 whole entry, looked up): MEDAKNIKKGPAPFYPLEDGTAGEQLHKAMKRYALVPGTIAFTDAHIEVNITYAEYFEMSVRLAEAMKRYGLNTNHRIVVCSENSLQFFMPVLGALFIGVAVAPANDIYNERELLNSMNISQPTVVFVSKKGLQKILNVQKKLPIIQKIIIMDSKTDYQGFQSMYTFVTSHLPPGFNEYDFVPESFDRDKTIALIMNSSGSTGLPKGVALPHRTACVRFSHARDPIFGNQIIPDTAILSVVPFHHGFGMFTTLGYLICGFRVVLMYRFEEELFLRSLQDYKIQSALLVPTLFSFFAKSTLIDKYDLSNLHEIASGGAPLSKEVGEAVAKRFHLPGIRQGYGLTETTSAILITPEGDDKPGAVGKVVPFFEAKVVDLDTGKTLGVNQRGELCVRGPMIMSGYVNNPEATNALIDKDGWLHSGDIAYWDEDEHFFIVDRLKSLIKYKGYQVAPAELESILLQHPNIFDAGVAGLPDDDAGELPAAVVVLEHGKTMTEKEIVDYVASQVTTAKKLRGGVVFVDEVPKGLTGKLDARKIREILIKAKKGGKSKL
#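 Luminescence read by CCD imaging after purified firefly luciferase (10nM final) was added to substrate buffer holding 10uM D-luciferin and 10uM ATP, pH 7.5, pre-dosed with compound.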
# NPR1 antag: antagonists of human natriuretic peptide receptor Npr1; Potency, µM (highest dose often 46.3 µM), usual class: inhibitors; P16066; hit rate 1.6% among 76,000; HEK293 hNpr1 GloSensor cGMP, ANP-stimulated luminescence; calls by dose curve; note: nearly all actives have a fitted effect of over 60% in size
#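 HEK293 cells stably expressing human Npr1 and cGMP GloSensor pGS-40F, loaded 2 h with 2% GloSensor reagent, given compound 30 min at room temperature. Luminescence read before and 20 min after 0.1 nM hNppA.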
# 3T3 cytotox: NIH 3T3 cell cytotoxicity; NIH 3T3 viability, CellTiter-Glo ATP luminescence, 48-72 h; Potency, µM (doses to about 96.7 µM), usual class: inhibitors; hit rate 4.3% among 94,000; AID 1345082; note: nearly all actives have a fitted effect of over 55% in size
#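 Cells were seeded at 400 per well, treated with pin-transferred compound, and kept 48 or 72 hr at 37 °C before CellTiter-Glo addition and luminescence imaging of cellular ATP.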
# HEK cytotox: HEK 293 cell cytotoxicity. hit rate 6.6% among 94,000. Potency, µM (highest dose often 115 µM), usual class: inhibitors. HEK 293 viability, ATP luminescence (CellTiter-Glo), 48-72 h; note: nearly all actives have a fitted effect of over 60% in size
#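 Viability of HEK 293 cells, plated at 250 cells/well, was judged by cellular ATP after compound treatment for 48 or 72 hr. Luminescence was imaged 10 min after CellTiter-Glo addition at room temperature.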
# Numbers stand for hits; – = inactive; ? = inconclusive; · = no result given. Unless noted, calls come from the whole dose curve; as a rule, active = well fitted curve in the direction sought with a large enough effect; inconclusive = small, poorly fitted or top-dose-only effect, or another doubt; inactive = no such curve, though single readings can be large; an effect the other way counts as inactive or inconclusive.
SMILES,Luciferase inh,NPR1 antag,3T3 cytotox,HEK cytotox
COc1ccc(NC(=O)C2=NO[C@@H]3CN(c4cccnc4)C[C@H]23)cc1,35µM,?,?,?
O=C1c2cnc(-c3ccsc3)nc2OCCN1CC1CC1,?,–,–,?
COc1ccccc1CNC[C@H]1Cn2c(-c3cccc(Cl)c3)cnc2CO1,–,–,?,79µM
COc1cccc(CN2C[C@@H](COCC3CC3)[C@H](c3ccncc3)C2)n1,–,–,–,?
COc1ccnc(-c2nnc3ccc(Nc4cc(OC)c(OC)c(OC)c4)nn23)c1,–,–,50µM,?
CNc1cc(C2CC(NC(=O)COc3ccc(Cl)cc3C)C2)nc(N)n1 (stereo unspecified),–,–,40µM,18µM
COc1ccccc1-c1ccc(CN2CCC(NC(=O)c3ccc(Cl)cc3)C2)cc1 (stereo unspecified),·,·,14µM,25µM
O=C(NC1CCCN(c2cc(-c3ccc(F)cc3)[nH]n2)C1)c1ccccc1 (stereo unspecified),?,–,?,?
CC(C)CNC(=O)c1ccc2c(c1)C1(CCN(C)C1)CN2CC1CC1 (stereo unspecified),–,–,?,?
CN(Cc1ccccc1)C(=O)C[C@@H]1CCNC[C@@H]1Cc1cc(CN(C)c2ccccc2)on1,–,–,79.4µM,?
CCOc1ccc(C(=O)NCCn2ccn3nc(-c4cc(C)ccc4C)cc3c2=O)cc1,–,–,–,?
COc1ccc(CC(=O)NC2CCCc3c2[nH]c2ccccc32)cc1OC (stereo unspecified),–,?,?,35.5µM
COc1ncccc1CNC[C@H]1Cn2cc(-c3ccc4c(c3)OCCCO4)nc2CO1,50µM,–,?,89µM
O=C(c1cccc2cnccc12)N1CCCC2(C=Cc3ccccc3O2)CC1 (stereo unspecified),–,–,?,45µM
COc1ccc(NC(=O)N2CCc3c(C(=O)Nc4ccccc4)cccc32)cc1,?,4.5µM,?,?
Cc1nnc(NC(=O)C2c3ccccc3C(=O)N(Cc3ccccc3)C23CCCC3)s1 (stereo unspecified),–,–,–,?
COCCNC(=O)C1(C)CCCc2cnc(Nc3ccccc3)nc21 (stereo unspecified),–,–,?,?
c1csc(-c2nc3nccc(-c4ccncc4)n3n2)c1,–,–,–,–
CN1c2cc(C(=O)Nc3cccc(OC(F)(F)F)c3)ccc2C(=O)N2CCCCCC21 (stereo unspecified),–,–,–,?
COc1ccc(-c2cc(N3CCC(NC(=O)c4ccc(Cl)cc4)C3)n[nH]2)cc1 (stereo unspecified),–,–,?,?
COc1ccc(CC(=O)NCCNC(=O)c2cccc(-c3ccsc3)c2)cc1,·,·,–,–
O=C(c1nnc(CN2CCN(c3ccccn3)CC2)n1Cc1ccccc1)N1CCC[C@@H]1c1ccc(Br)cc1,–,–,?,45µM
O=C(NC1CCCC1)C1CCCCN1Cc1ccc(-c2ccsc2)cc1 (stereo unspecified),·,·,?,25.1µM
CCOC(=O)CCCOc1cccn2c(=O)c(-c3cc(C)n(-c4cccc(C)c4)n3)c(C)nc12,–,–,–,–
CC(=O)NC1CCN(Cc2cccc(-c3cccc(C)c3)c2)CC1,·,·,100µM,?
SMILES,Luciferase inh,NPR1 antag,3T3 cytotox,HEK cytotox
CN(C)S(=O)(=O)N1CCc2nc3cc(-c4ccccc4)[nH]n3c(=O)c2C1,0.45µM,–,–,–
O=c1n(-c2ccc([N+](=O)[O-])cc2)nc2n1CCN(Cc1ccsc1)C2,?,–,?,40µM
O=C(NC1CCN(c2cc(-c3ccccc3)[nH]n2)C1)c1ccc2cc[nH]c2c1 (stereo unspecified),–,–,?,?
COc1ncc(-c2cccc(COc3ccc4c(cnn4CC[S+](C)(=O)[O-])c3)c2)cn1,?,?,–,71µM
O=C(Nc1nccs1)[C@@H]1C[C@@H](c2cccc(C(F)(F)F)c2)N(CC2CCOCC2)C1,–,–,79.4µM,?
O=C(O)CCn1ncc2cc(OCC3CCN(C(=O)Oc4ccccc4Cl)CC3)ccc21,?,–,18µM,–
CN(Cc1cccc2cnccc12)C(=O)COc1ccc(Cl)cc1Cl,–,?,?,45µM
Cn1cnc2ccc(-c3cccc(C(F)(F)F)c3)nc2c1=O,–,–,?,?
O=C1Nc2ccc(-c3ccccc3)cc2C(=O)N2CC[C@H](NS(=O)(=O)c3cccs3)[C@@H]12,–,–,20µM,?
COc1ccc(-c2ccc(C(=O)NCc3ccccc3F)cc2)nn1,·,·,?,112µM
O=C(CNC(=O)c1ccc(-c2cnc3ccccc3c2)cc1)NCc1ccccc1Cl,·,·,–,?
COc1cccc(Nc2cc3c(cn2)CN(Cc2ccncc2)CCN3)c1,?,–,?,?
CC(C)NC(=O)c1cc(-c2ccc(S(C)(=O)=O)cc2)nc2c1cnn2C,·,·,–,–
CO[C@H]1C(=O)N(C2CCN(C(=O)Cc3cccc(F)c3)CC2)[C@H]1c1ccncc1,·,·,–,–
O=C(Nc1nccs1)c1ccc2c(c1)OCCN(C1CCC1)C2,22µM,–,?,?
O=C(Cc1ccccc1)N1CCC(c2noc(COc3ccc(F)cc3)n2)CC1,·,·,?,44.7µM
CN(Cc1ccc2nccnc2c1)C(=O)c1cc(COc2ccc(F)cc2F)on1,?,–,?,?
COCc1nc(CCNC(=O)c2cnn3c(C)c(Cc4ccccc4Cl)c(C)nc23)no1,–,–,?,?
CCC(=O)N1CCc2c(C(=O)NCC(C)C)cccc21,–,–,–,–
COc1ccc(-n2c(=O)c3c(n2Cc2ccccc2)CN(C(=O)C(C)C)CC3)cc1,–,–,10µM,–
CCOC(=O)C1CCCN(C(=O)C2COC3(CCCCC3)N2C(=O)c2cccc(Cl)c2)C1 (stereo unspecified),–,–,–,–
O=C1NCCCCCCN(C(=O)C2CC=CC2)[C@H]2C[C@H](c3nc(Cc4ccccc4)no3)C[C@@H]12,–,–,?,?
O=C(NCCCc1ccccc1)C1CCCN(c2nccc(Nc3ccccc3F)n2)C1 (stereo unspecified),·,·,32µM,?
O=C(c1cccc(F)c1)N1CC(Oc2ccc(-c3nc(-c4ccccc4)no3)cc2)C1,–,–,–,?
COc1ccccc1C(=O)Nc1ccc2ncnc(N3CCCCC3)c2c1,–,?,?,40µM
SMILES,Luciferase inh,NPR1 antag,3T3 cytotox,HEK cytotox
CC(=O)Nc1ccc(CN2CCOC[C@H]2c2ncc(-c3ccc(Cl)cc3)[nH]2)cc1,–,–,?,?
Cc1nc(-c2ccc(F)cc2)n(Cc2ccc(F)c(F)c2)c(=O)c1CCO,–,–,?,?
CCc1ccc(S(=O)(=O)N2CCN(C3CCN(CCC(C)C)C3=O)CC2)cc1 (stereo unspecified),–,–,?,?
NC(=O)CNC(=O)c1cc2n(n1)CC(c1ccc(Br)cc1)OC2 (stereo unspecified),–,–,–,–
C[S+](=O)([O-])CCn1ncc2cc(OCC3CCN(c4ncccn4)CC3)ccc21,45µM,?,–,?
COc1cccc(CNC(=O)c2nn(C)c3nc(-c4ccccc4OC)ccc23)c1,·,·,–,–
C=CCN1C[C@@H]2C[C@@H](C(=O)NC)N(C(=O)CC(C)(C)C)c3cccc(c32)[S+]1(=O)[O-],·,·,?,–
Cn1cc(CN2CC[C@H](c3nc4ccccc4[nH]3)C2)c2ccccc21,–,–,?,50µM
COc1ccc(C(=O)N2CCCn3nc(C)c(-c4ccccc4-c4ccccc4)c32)cc1,–,–,?,35.5µM
